Results from article PMC12670160, “A drug-repurposing screen of FDA- and EMA-approved drugs identifies two NF-κB inhibitors active against eumycetoma” (Journal of Antimicrobial Chemotherapy, 2025).
Counter-ions that a name gives are not always drawn. Among all 5,300 compounds or so, about 130 (2.5%) showed an effect of 50% or more. Shown is part of a subset that was picked to be rich in strong results.

System: M. mycetomatis strain mm55
Settings: primary screen, metabolic activity vs growth control; 96 h, 2 µM; inhibitor

Compound	% viability [%]
O=C(CCCCCCC(=O)NO)NO [ONC0001756, sbha]	85.39
O=C1c2ccccc2C(=O)c2ccccc21 [ONC0002912, anthraquinone]	73.56
CCCCOc1ccc(CC(=O)NO)cc1 [ONC0000683, bufexamac]	91.55
CN1CCN(C(=O)C2C(C(=O)O)[C@@H]3CC[C@H]2O3)CC1 (stereo partly drawn) [ONC0001871, lb100]	109.3
CCCCN(CCCC)CCC(O)c1cc2c(Cl)cc(Cl)cc2c2cc(C(F)(F)F)ccc12 (stereo not drawn) [ONC0003518, halofantrinehcl]	46.17
OC[C@H]1O[C@H](O[C@H]2[C@H](O)[C@@H](O)[C@H](O)O[C@@H]2CO)[C@H](O)[C@@H](O)[C@@H]1O [ONC0000327, dmaltose]	54.64
CC(C)(C)c1ccc(S(=O)(=O)/C=C/C#N)cc1 [bay117085]	1.843
CN1CC[C@@]2(C)c3cc(O)ccc3N(C)[C@@H]12 [ONC0002771, eseroline]	104.2
CC1(C)Oc2ccc(C#N)cc2[C@@H](OC2=CC(=O)CC2)[C@@H]1O [ONC0003452, pco 400]	40.31
NC[C@@H]1O[C@H](O[C@H]2[C@@H](O)[C@H](O[C@@H]3[C@@H](O)[C@H](N)C[C@H](N)[C@H]3O[C@H]3O[C@H](CO)[C@@H](O)[C@H](O)[C@H]3N)O[C@@H]2CO)[C@H](N)[C@@H](O)[C@@H]1O [ONC0005310, paromomycin]	134.8
On1ncc(C2CCNCC2)c1-c1cccc(-c2ccccc2)c1 [ONC0002501, php501 trifluoroacetate]	45.31
Cc1cn([C@@H]2C[C@@H](O)[C@H](CO)O2)c(=O)[nH]c1=O [ONC0004416, telbivudine sebivo tyzeka]	98.41
O=C(O)Cc1ccc(OCCNC[C@H](O)c2ccccc2)cc1 [ONC0001068, zd2079]	36.58
O=C(Nc1cc(C(F)(F)F)cc(C(F)(F)F)c1)c1cc(Cl)ccc1O [IKK2 inhibitor V (IMD-0354), IMD-0354]	2.589
Nc1ncnc2c1c(-c1cccc(OCc3ccccc3)c1)cn2C1CC(CN2CCCC2)C1 (stereo in doubt) [ONC0000263, nvpadw742]	57.9
CCOc1ccc2nc(SCCN3CCOCC3)[nH]c2c1 [ONC0001849, fabomotizole hydrochloride]	108.3
CCOC(=O)C1=C[C@]2(CC)CCCN3CCc4c(n1c1ccccc41)[C@@H]32 [ONC0002865, vinpocetine]	109.8
C[N+]1(C)C2CCC1CC(OC(=O)C(CO)c1ccccc1)C2 (stereo not drawn) [ONC0003986, methylatropine nitrate]	73.02
COC(=O)C1=C(C)NC(C)=C(C(=O)O[C@@H]2CCCN(Cc3ccccc3)C2)[C@@H]1c1cccc([N+](=O)[O-])c1 (racemic) [ONC0004618, benidipine hydrochloride]	66.69
CC(C)N[C@@H]1CCn2c(=O)[nH]c3cccc(c32)[C@H]1O [ONC0001941, zilpaterolhcl]	67.69

Compound	% viability [%]
COc1cccc(/C=N/C=N/c2cccc(OC)c2)c1 [ONC0002505, dmeob]	75.27
CC(O)c1cc(C(=O)N[C@@H](C)Cn2ccc(-c3ccc(C#N)c(Cl)c3)n2)[nH]n1 (stereo partly drawn) [ONC0005059, odm201]	86.36
COc1cccc2c1C(=O)c1c(O)c3c(c(O)c1C2=O)C[C@@](O)(C(=O)CO)C[C@@H]3O[C@H]1C[C@H](N)[C@@H](O)[C@H](C)O1 [ONC0004636, epirubicin hydrochloride]	92.65
C[C@@H]1CC2C3CCC4=CC(=O)C=C[C@]4(C)[C@@]3(F)[C@@H](O)C[C@]2(C)[C@@]1(O)C(=O)CO (stereo partly drawn) [ONC0000416, dexamethasone]	62.67
CC1(C)Oc2ccc(C#N)cc2[C@H](N(Cc2ncc[nH]2)c2ccc(Cl)cc2)[C@H]1O [ONC0001872, bms191095]	47.09
CC(C)=CCC[C@](C)(O[C@@H]1O[C@H](CO)[C@@H](O)[C@H](O)[C@H]1O)[C@H]1CC[C@]2(C)[C@@H]1[C@H](O)C[C@@H]1[C@@]3(C)CC[C@H](O)C(C)(C)[C@@H]3CC[C@]12C [ONC0002211, ginsenoside ck]	95.28
OCCN1CCN(CCCN2c3ccccc3Sc3ccc(C(F)(F)F)cc32)CC1 [ONC0003193, fluphenazine hydrochloride]	105.7
CCCCN(CCCC)CC(O)c1cc(Cl)cc2c1-c1ccc(Cl)cc1/C2=C/c1ccc(Cl)cc1 (stereo not drawn) [ONC0000941, lumefantrine]	75.53
Cc1oc2nc3c(c(NC(=O)CN4CCCC4=O)c2c1C)CCCC3 [ONC0001218, coluracetam]	81.81
FC(F)(F)Oc1ccc2[nH]c(-c3ccc(OCCOCCOc4ccc(-c5nc6cc(OC(F)(F)F)ccc6[nH]5)nc4)cn3)nc2c1 [ONC0000980, ai1049]	83.7
Nc1nc(=O)n([C@H]2C[C@H](O)[C@@H](CO)O2)cc1Cl [ONC0003690, 5chloro2deoxycytidine]	55.79
CN1C(C(=O)Nc2ccccn2)C(=O)c2sccc2S1(=O)=O (stereo not drawn) [ONC0002886, tenoxicam]	126.3
CCCC(=O)Nc1ccc(OCC(O)CNC(C)C)c(C(C)=O)c1 (stereo not drawn) [ONC0003369, acebutolol hydrochloride]	44.26
O=[N+]([O-])c1ccccc1S(=O)(=O)NC[C@H]1CC[C@H](CNCC2CCc3ccccc3C2)CC1 (stereo partly drawn) [ONC0000121, ntncb]	80.22
CCC(=O)NO [ONC0002308, zami633]	45.69
COc1ccc(/C=C/CCCCOc2ccc(C(=O)c3cccc(C(=O)O)c3)cc2CCC(=O)O)cc1 [ONC0003815, ly223982]	21.75
Cc1ccc(S(=O)(=O)/C=C/C#N)cc1 [bay117082]	112.1
COc1ccc(NS(=O)(=O)c2ccc(N)cc2)nn1 [ONC0000622, sulfamethoxypyridazine]	113.3
CCN(CC)CCN1C(=O)C(=Cc2ccc(OC)cc2)Nc2ccccc21 [ONC0005609, caroverine]	42.25
COc1ccc(/C=C/C(=O)O)cc1 [ONC0003824, trans4methoxycinnamicacid]	65.15

Compound	% viability [%]
NS(=O)(=O)NCCNc1nonc1C(=NO)Nc1ccc(F)c(Br)c1 [ONC0005250, epacadostat incb024360]	130.3
C[C@@]1(O)[C@H](O)[C@@H](CO)O[C@H]1n1cnc2c(=O)[nH]c(N)nc21 [ONC0005603, 2cmethylguanosine]	96.86
COc1ccc(NS(=O)(=O)c2sc3ccc(Cl)cc3c2C)cc1N1CCNCC1 [ONC0005236, sb 271046]	123.6
CCC(=O)O[C@@H]1CC(=O)O[C@H](C)C/C=C/C=C/[C@H](OC(C)=O)[C@H](C)C[C@H](CC=O)[C@H](O[C@@H]2O[C@H](C)[C@@H](O[C@H]3C[C@@](C)(OC(C)=O)[C@@H](OC(=O)CC)[C@H](C)O3)[C@H](N(C)C)[C@H]2O)[C@H]1OC [ONC0000277, midecamycin acetate]	81.75
C=CC(=O)[O-].[Na+] [ONC0002646, sodium acrylate]	77.54
O=C(NCCN1CCC2(CC1)C(=O)NCN2c1cccc(F)c1)c1ccc(F)c(F)c1 [ONC0004390, ml298]	135.4
CN1C2C[C@H](OC(=O)[C@H](CO)c3ccccc3)C[C@@H]1[C@@H](O)C2 [ONC0003283, anisodamine hydrobromide]	41.57
Cc1ccc2c(c1)c1c(n2CCc2ccc(C)nc2)CCN(C)C1.Cl.Cl [ONC0000365, latrepirdine dimebon dihydrochloride]	70.26
C=CC(=O)N1CCCC(n2c(=O)n(-c3ccc(Oc4ccccc4)cc3)c3c(N)ncnc32)C1 (stereo not drawn) [ONC0004392, ono4059]	98.71
O=c1ccc2c(OCCCCOc3ccccc3)c3ccoc3cc2o1 [ONC0000770, pap1]	62.21
NS(=O)(=O)Nc1ncnc(OCCOc2ncc(Br)cn2)c1-c1ccc(Br)cc1 [ONC0002096, aprocitentan]	65.83
COc1ccc2[nH]c(C(=O)c3ccccc3)cc2c1 [ONC0001898, d64131]	78.99
CC(C)(O)c1ccn2c(-c3ccc(F)c(-c4ccc(F)cc4C#N)c3)cnc2c1F [ONC0001920, tp003]	78.09
O=C(O)c1cc(/N=N/c2ccc(S(=O)(=O)Nc3ccccn3)cc2)ccc1O [ONC0000599, sulfasalazine]	109.1
N#Cc1cn([C@@H]2O[C@H](CO)[C@@H](O)[C@H]2O)c2ncnc(N)c12 [ONC0003230, toyocamycin]	99.22
O=C(Oc1cccc2cccnc12)c1ccccc1 [ONC0003987, benzoxiquine]	75.23
CC(C)=CCC/C(C)=C/CC/C(C)=C/CCC(O)OC/C=C(\C)CCC=C(C)C (stereo not drawn) [ONC0000430, geranylfarnesylacetate gefarnate]	66.04
CC1=CC(=C(c2ccc(N)cc2)c2ccc(N)cc2)C=CC1=N [ONC0002809, basic fuchsin]	79.53
CCOC(=O)Nc1ccc(NCc2ccc(F)cc2)nc1N.O=C(O)/C=C\C(=O)O [ONC0001304, flupirtine maleate]	68.53
O=C(CCCN1CCC2(CC1)C(=O)NCN2c1ccccc1)c1ccc(F)cc1 [ONC0000014, spiperone]	87.63
